# Activity calls are given as the source filed them. Unless noted, no stated cut-off is given here; in the data, active means inhibition above about 80%; inactive means the rest.
# Key:
# [1] = growth inhibition, single agent or in combination, cell-based, chromothripsis tumors, cisplatin or BGB combos (AID 1671449); conditions: LFS_MB_P medulloblastoma cells;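 further: cells exposed for 96 hours; 0% = vehicle DMSO and 100% = killing by high DMSO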
# [2] = growth inhibition, single agent and combos, cell-based, chromothripsis tumors, cisplatin or BGB combos (AID 1671450); conditions: HDN33 neuroblastoma cells, stronger effect = higher value;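 further: cells exposed to compound for four days; 0% = vehicle DMSO and 100% = cell killing by high DMSO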
# [3] = growth inhibition, single agents and combos, ICB984, cell-based, cisplatin or BGB combos, synergistic combos for chromothripsis tumors (AID 1671451; call rule not given here;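 further: cells exposed for 96 hours before readout; 0% = vehicle DMSO and 100% = killing by high DMSO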); conditions: ICB984 medulloblastoma cells, drug combinations, stronger effect = higher value
# [4] = growth inhibition, single agents and combos, LFS_MB_1R, cell-based, cisplatin or BGB combos, synergistic combos for chromothripsis tumors (AID 1671452); conditions: LFS_MB_1R medulloblastoma cells, stronger effect = higher value;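 further: cells exposed for 96 hours before readout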
# [5] = growth inhibition, single agents and combos, HTB85, cell-based, BGB or cisplatin IC20 combos, synergistic combos for chromothripsis tumors (AID 1671453); conditions: HTB85 osteosarcoma cells, drug combinations, stronger effect = higher value;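 further: cells exposed for 96 hours before readout; 0% = vehicle DMSO and 100% = high DMSO killing control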
# [6] = growth inhibition, single agents and combos, CRL2098, cell-based, BGB or cisplatin IC20 combos, synergistic combos for chromothripsis tumors (AID 1671454); conditions: CRL2098 osteosarcoma cells, drug combinations, stronger effect = higher value;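 further: cells exposed for 96 h before readout; 0% = vehicle DMSO and 100% = killing by high DMSO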
# [7] = growth inhibition, single agents and combos, HD-MB03, cell-based, BGB or cisplatin IC20 combos, synergistic combos for chromothripsis tumors (AID 1671455; in the data active means inhibition above about 83%;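 further: 0% = vehicle DMSO and 100% = high DMSO as cytotoxic control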); conditions: HD-MB03 medulloblastoma cells, stronger effect = higher value
# [8] = growth inhibition, single agents and combos, UWB1.289, cell-based, BGB or cisplatin combos, synergistic combos for chromothripsis tumors (AID 1671456); conditions: UWB1.289 ovarian carcinoma cells, stronger effect = higher value;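 further: cells exposed to compound for four days; 0% = vehicle DMSO and 100% = killing by high DMSO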
# [9] = growth inhibition, single agents and combos, LFS_MB_2R, cell-based, cisplatin combos, synergistic combos for chromothripsis tumors (AID 1671457); conditions: LFS_MB_2R medulloblastoma cells, stronger effect = higher value;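 further: cells exposed to compound for four days before readout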
# [10] = growth inhibition, MDA-MB-436, cell-based, BGB or cisplatin combos, synergistic combos for chromothripsis tumors (AID 1671458; call rule not given here;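 further: cells exposed for 96 hours; 0% = vehicle DMSO and 100% = killing by high DMSO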); conditions: MDA-MB-436 breast carcinoma growth inhibition, drug combinations, stronger effect = higher value
# [11] = UWB1.289_BRCA1 ovarian cancer growth, cell-based, BGB or cisplatin combinations (AID 1671459); conditions: UWB1.289 BRCA1 ovarian carcinoma, drug combinations, stronger effect = higher value
# [12] = drug combination toxicity in non-malignant astrocytes – cell-based, BGB or cisplatin IC20 combos, cytotoxicity control for chromothriptic childhood tumor combination screen (AID 1671460); conditions: Human astrocytes, viability inhibition, drug combinations, at 0.5 µM, stronger effect = higher value;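 further: cells exposed to compounds for 96 hours before viability readout; 0% = vehicle and 100% = killing control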
# [13] = BT084 cell growth, single and combined drugs, ICGC_MB145, cisplatin and BGB IC40 combos (AID 1671461); conditions: BT084 medulloblastoma cells, drug combinations, stronger effect = higher value;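 further: cells exposed to drugs for 96 hours; 0% = vehicle DMSO and 100% = high DMSO full killing control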
# [14] = RCMB18 cell growth, single agent and combined, cisplatin and BGB IC40 combos (AID 1671462); conditions: RCMB18 medulloblastoma cells, stronger effect = higher value;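 further: cells exposed to compound for four days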
# [15] = CRL1545 cell growth, single agent and combined, cisplatin and BGB IC20 combos (AID 1671464); conditions: CRL1545 osteosarcoma cells, stronger effect = higher value;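 further: cells exposed to compound for 96 hours before readout; 0% = vehicle DMSO and 100% = high DMSO killing control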
# [16] = at 0.5 µM, stronger effect = higher value
# [17] = measured here: combination with BGB IC20, at 0.005 µM
# [18] = measured here: combination with BGB IC40, at 0.005 µM
# [19] = measured here: combination with BGB IC40, at 0.05 µM
# [20] = measured here: combination with cisplatin, at 0.5 µM, stronger effect = higher value
# [21] = measured here: combination with cisplatin, at 5 µM, stronger effect = higher value
# [22] = measured here: with BGB IC20 combination, at 0.5 µM
# [23] = measured here: with cisplatin IC20 combination, at 0.5 µM
# [24] = measured here: 5 uM single agent, at 5 µM
# [25] = measured here: combination with cisplatin, at 0.5 µM
# [26] = measured here: combination with cisplatin, at 5 µM
# [27] = measured here: with BGB IC20, at 0.5 µM
# [28] = measured here: with BGB IC20, at 5 µM
# [29] = measured here: with cisplatin IC20, at 0.5 µM
# [30] = measured here: with cisplatin IC20, at 5 µM
# [31] = measured here: combination with BGB at IC20, at 0.5 µM
# [32] = measured here: combination with cisplatin at IC20, at 0.5 µM
# [33] = measured here: combo with BGB at IC20, at 0.5 µM
# [34] = measured here: combo with cisplatin at IC20, at 0.5 µM
# [35] = measured here: inhibition with BGB combination, at 0.05 µM
# [36] = measured here: inhibition with cisplatin combination, at 0.05 µM
# [37] = measured here: BGB combination, at 0.5 µM
# [38] = measured here: BGB combination, at 5 µM
# [39] = measured here: cisplatin combination, at 0.5 µM
# [40] = measured here: cisplatin combination, at 5 µM
# [41] = BGB combination, concentration series, at 5 µM
# [42] = cisplatin combination, concentration series, at 5 µM
# [43] = measured here: combo with BGB IC20
# [44] = measured here: combo with cisplatin IC20
# [45] = cisplatin combination, at 0.5 µM
# [46] = measured here: BGB IC40 combination 0.05 uM, at 0.05 µM
# [47] = measured here: BGB IC40 combination, at 0.05 µM
structure (smiles),measurement,setting,value
CCC(Sc1nnc2c3ccccc3n(CC)c2n1)C(=O)Nc1ccccc1OC (stereo unspecified),inhibition,[1]; [16],-17.9% (inactive)
same,inhibition,[1]; [17],-26%
same,inhibition,[1]; [18],87.7%
same,inhibition,[1]; [19],-14.4%
same,inhibition,[1]; [20],-20.5%
same,inhibition,[1]; [21],-38.2%
same,inhibition,"[2]; BGB combo, at 5 µM",-25%
same,inhibition,[2]; at 0.5 µM,-10.1% (inactive)
same,inhibition,"[2]; cisplatin combo, at 5 µM",7.7%
same,inhibition,[2]; [22],-15.6%
same,inhibition,[2]; [23],-11.8%
same,inhibition,"[2]; single agent, at 5 µM",1.35%
same,inhibition,"[3]; BGB IC20 combo, at 0.005 µM",-20.7%
same,inhibition,"[3]; BGB IC40 combo, at 0.005 µM",-12.8%
same,inhibition,"[3]; BGB IC40 combo, at 0.05 µM",-32.4%
same,inhibition,[3]; at 0.5 µM,-26.1% (inactive)
same,inhibition,"[3]; cisplatin combo, at 0.05 µM",-39.2%
same,inhibition,"[3]; cisplatin combo, at 0.5 µM",-34.7%
same,inhibition,"[3]; cisplatin combo, at 5 µM",-6.65%
same,inhibition,[3]; [24],-26%
same,inhibition,[4]; at 0.5 µM,-22.8% (inactive)
same,inhibition,[4]; [19],-32%
same,inhibition,[4]; [25],-18.6%
same,inhibition,[4]; [26],-34.1%
same,inhibition,[5]; at 0.5 µM,0.76% (inactive)
same,inhibition,[5]; [27],6.64%
same,inhibition,[5]; [28],-8.08%
same,inhibition,[5]; [29],-8.64%
same,inhibition,[5]; [30],-18%
same,inhibition,"[5]; single agent, at 5 µM",3.91%
same,inhibition,[6]; at 0.5 µM,-23.4% (inactive)
same,inhibition,[6]; [31],-38.3%
same,inhibition,[6]; [32],-32%
same,inhibition,[7]; at 0.5 µM,-13.9% (inactive)
same,inhibition,[7]; [33],-20.2%
same,inhibition,[7]; [34],-12.1%
same,inhibition,[8]; at 0.5 µM,1.85% (inactive)
same,inhibition,[8]; [35],-11.2%
same,inhibition,[8]; [36],-1.41%
same,inhibition,[9]; at 0.5 µM,-23.8% (inactive)
same,inhibition,[9]; [25],-34.2%
same,inhibition,[9]; [26],-45.7%
same,inhibition,[10]; at 0.5 µM,-18.3% (inactive)
same,inhibition,[10]; [37],-16.3%
same,inhibition,[10]; [38],-14.5%
same,inhibition,[10]; [39],-37.5%
same,inhibition,[10]; [40],-22%
same,inhibition,[11]; [41],-8.24%
same,inhibition,[11]; at 0.5 µM,0.44% (inactive)
same,inhibition,[11]; [42],11.1%
same,inhibition,[12],10.6% (inactive)
same,inhibition,[12]; [43],14.7%
same,inhibition,[12]; [44],10.3%
same,inhibition,[13]; at 0.5 µM,-2.76% (inactive)
same,inhibition,[13]; [45],-8.44%
same,inhibition,"[13]; cisplatin combination, at 5 µM",-148%
same,inhibition,[13]; [46],-28.4%
same,inhibition,"[13]; single agent, at 5 µM",-15.3%
same,inhibition,[14]; at 0.5 µM,-9.8% (inactive)
same,inhibition,"[14]; cisplatin combo, at 5 µM",-1.17%
same,inhibition,[14]; [47],-28%
same,inhibition,[14]; [25],-27.5%
same,inhibition,"[14]; single agent, at 5 µM",-2.94%
same,inhibition,[15]; at 0.5 µM,-6.26% (inactive)
same,inhibition,[15]; [22],3.68%
same,inhibition,[15]; [23],-13%
same,inhibition,"[15]; single agent, at 0.05 µM",-16.5%
same,inhibition,"[15]; single agent, at 5 µM",1.47%
Nc1nc(NC2CC2)cc(-c2cccc(Cl)c2Cl)n1,inhibition,[1]; [16],-24.4% (inactive)
same,inhibition,[1]; [17],6.42%
same,inhibition,[1]; [18],-13.3%
same,inhibition,[1]; [19],-3.68%
same,inhibition,[1]; [20],-27.2%
same,inhibition,[1]; [21],-1.92%
same,inhibition,"[2]; BGB combo, at 5 µM",4.24%
same,inhibition,[2]; at 0.5 µM,-22.2% (inactive)
same,inhibition,"[2]; cisplatin combo, at 5 µM",-25.5%
same,inhibition,[2]; [22],-14.4%
same,inhibition,[2]; [23],-33.4%
same,inhibition,"[2]; single agent, at 5 µM",1.5%
same,inhibition,"[3]; BGB IC20 combo, at 0.005 µM",-16.3%
same,inhibition,"[3]; BGB IC40 combo, at 0.005 µM",-42.9%
same,inhibition,"[3]; BGB IC40 combo, at 0.05 µM",-23.9%
same,inhibition,[3]; at 0.5 µM,-15.4% (inactive)
same,inhibition,"[3]; cisplatin combo, at 0.05 µM",-28.8%
same,inhibition,"[3]; cisplatin combo, at 0.5 µM",-25.9%
same,inhibition,"[3]; cisplatin combo, at 5 µM",-24%
same,inhibition,[3]; [24],-4.67%
same,inhibition,[4]; at 0.5 µM,-47.5% (inactive)
same,inhibition,[4]; [19],-29.4%
same,inhibition,[4]; [25],-115%
same,inhibition,[4]; [26],-60.1%
same,inhibition,[5]; at 0.5 µM,-20.9% (inactive)
same,inhibition,[5]; [27],-3.53%
same,inhibition,[5]; [28],-8.44%
same,inhibition,[5]; [29],-38.1%
same,inhibition,[5]; [30],-21.3%
same,inhibition,"[5]; single agent, at 5 µM",3.83%
same,inhibition,[6]; at 0.5 µM,-50% (inactive)
same,inhibition,[6]; [31],-42.1%
same,inhibition,[6]; [32],-36.5%
same,inhibition,[7]; at 0.5 µM,-12.4% (inactive)
same,inhibition,[7]; [33],-17%
same,inhibition,[7]; [34],-8.02%
same,inhibition,[8]; at 0.5 µM,-15.7% (inactive)
same,inhibition,[8]; [35],-10.8%
same,inhibition,[8]; [36],-19.7%
same,inhibition,[9]; at 0.5 µM,-12.8% (inactive)
same,inhibition,[9]; [25],-18%
same,inhibition,[9]; [26],18.1%
same,inhibition,[10]; at 0.5 µM,-5.02% (inactive)
same,inhibition,[10]; [37],-1.67%
same,inhibition,[10]; [38],10.3%
same,inhibition,[10]; [39],-5.74%
same,inhibition,[10]; [40],15.8%
same,inhibition,[11]; [41],9.28%
same,inhibition,[11]; at 0.5 µM,-9.72% (inactive)
same,inhibition,[11]; [42],10.7%
same,inhibition,[12],-2.78% (inactive)
same,inhibition,[12]; [43],-4.24%
same,inhibition,[12]; [44],6.45%
same,inhibition,[13]; at 0.5 µM,-9.21% (inactive)
same,inhibition,[13]; [45],-6.21%
same,inhibition,"[13]; cisplatin combination, at 5 µM",-20.8%
same,inhibition,[13]; [46],-10.7%
same,inhibition,"[13]; single agent, at 5 µM",-6.16%
same,inhibition,[14]; at 0.5 µM,-8.4% (inactive)
same,inhibition,"[14]; cisplatin combo, at 5 µM",-0.639%
same,inhibition,[14]; [47],-3.5%
same,inhibition,[14]; [25],-22.4%
same,inhibition,"[14]; single agent, at 5 µM",-28.4%
same,inhibition,[15]; at 0.5 µM,-36.8% (inactive)
same,inhibition,[15]; [22],-16.7%
same,inhibition,[15]; [23],-46.8%
same,inhibition,"[15]; single agent, at 0.05 µM",-25%
same,inhibition,"[15]; single agent, at 5 µM",-32.6%

# Reference: PubChem BioAssay
